Assays:
Assay in all cases: growth inhibition (% activity, log2 RLU normalised to DMSO / staurosporine); higher = more growth inhibition
Details in all cases: 33 µM
DIPGX29 = tested on: DIPGX29 (H3.3 K27M diffuse intrinsic pontine glioma line)
Procedure, shortened: (§1)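 Approved drugs were tested in triplicate at a single final concentration of about 33 μM for 7 days at 37 °C, 5% CO2, on pHGG cell lines and H9-derived neural stem cells. Readout was CellTiter-Glo luminescence, log2-transformed and scaled per plate to % activity between solvent and positive control wells. The median over replicates gives the growth-inhibition value.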

DIPGX37 = tested on: DIPGX37 (H3.3 K27M diffuse intrinsic pontine glioma line)
Procedure, shortened: as §1

DIPGX7 = tested on: DIPGX7 (H3.3 K27M diffuse intrinsic pontine glioma line)
Procedure, shortened: as §1

DIPGX9 = tested on: DIPGX9 (diffuse intrinsic pontine glioma line)
Procedure, shortened: as §1

HGGX39 = tested on: HGGX39 (paediatric high-grade glioma line)
Procedure, shortened: as §1

HGGX6 = tested on: HGGX6 (H3.3 G34R paediatric high-grade glioma line)
Procedure, shortened: as §1

HNSC = tested on: HNSC
Procedure, shortened: as §1

SUDIPGIV = tested on: SUDIPGIV (diffuse intrinsic pontine glioma line)
Procedure, shortened: as §1

SUDIPGVI = tested on: SUDIPGVI (diffuse intrinsic pontine glioma line)
Procedure, shortened: as §1

SUDIPGXIII = tested on: SUDIPGXIII (diffuse intrinsic pontine glioma line)
Procedure, shortened: as §1

Row | SMILES | growth inhibition (DIPGX29) [%] | growth inhibition (DIPGX37) [%] | growth inhibition (DIPGX7) [%] | growth inhibition (DIPGX9) [%] | growth inhibition (HGGX39) [%] | growth inhibition (HGGX6) [%] | growth inhibition (HNSC) [%] | growth inhibition (SUDIPGIV) [%] | growth inhibition (SUDIPGVI) [%] | growth inhibition (SUDIPGXIII) [%]
1 | CN(c1nccc(=O)[nH]1)C1CCN(c2nc3ccccc3n2Cc2ccc(F)cc2)CC1 | 2.38 | 2.96 | 2.33 | 1.85 | 4.67 | 3.86 | 1.95 | 0.631 | 3.14 | -15
2 | Nc1ccn(C[C@@H](CO)OCP(=O)(O)O)c(=O)n1 | 1.21 | 2.43 | 1.32 | 1.05 | -0.556 | -0.434 | 3.12 | 2.09 | 1.15 | 1.19
3 | CC(=O)O[C@]1(C(C)=O)CC[C@H]2[C@@H]3C=C(C)C4=CC(=O)CC[C@]4(C)[C@H]3CC[C@@]21C | 0.869 | 1.56 | 2.71 | 1.56 | -0.284 | -3.03 | -2.32 | -1.52 | -0.924 | 1.41
4 | C[N+](C)(C)CCCCCC[N+](C)(C)C | -5.28 | -1.26 | 0.491 | -2.94 | -1.88 | -5.38 | 11.7 | -2.32 | -9.56 | 0.369
5 | CCCCC(CC)CN=C(N)N=C(N)NCCCCCCNC(N)=NC(N)=NCC(CC)CCCC (stereo not given) | 57.1 | 60.6 | 58.2 | 57.3 | 58.4 | 59.5 | 67.8 | 59.4 | 60.2 | 69.8
6 | CN(C)c1cc(NC(=O)CNC(C)(C)C)c(O)c2c1CC1CC3C(N(C)C)C(=O)C(C(N)=O)=C(O)C3(O)C(=O)C1=C2O (stereo not given) | -2.13 | -0.102 | -0.656 | -1.41 | -1.33 | -2.33 | -2.93 | -2.9 | -1.89 | 0.694
7 | CN1CC2c3ccccc3Oc3ccc(Cl)cc3C2C1 (stereo not given) | 1.89 | -5.66 | 0.982 | 0.366 | 5.72 | 0.239 | 2.74 | 2.1 | -0.852 | 0.618
8 | Nc1nc2[nH]cnc2c(=S)[nH]1 | 23.3 | 12.5 | 5.75 | 17.2 | 25 | 18.7 | 63.7 | 42.5 | -1.02 | 2.55
9 | CC(C)OC(=O)C(C)(C)Oc1ccc(C(=O)c2ccc(Cl)cc2)cc1 | 3.79 | 2.12 | 2.17 | 2.82 | 2.79 | -3.05 | 54.6 | 1.24 | 2.08 | 0.0771
10 | O=C1[C@@H]2[C@H]3CC[C@H](C3)[C@@H]2C(=O)N1C[C@@H]1CCCC[C@H]1CN1CCN(c2nsc3ccccc23)CC1 | -3.28 | 0.212 | 1.18 | -1.28 | 2.33 | 1.59 | 2.62 | -0.0151 | 0.346 | 2.16
11 | COc1ccc2cc([C@H](C)C(=O)O)ccc2c1 | -0.22 | -1.1 | -0.43 | 0.193 | -0.312 | 0.298 | 0.9 | -2.72 | 0.358 | 0.579
12 | Nc1c(CC(=O)O)cccc1C(=O)c1ccccc1 | -1.69 | -2.54 | -0.79 | -0.667 | -0.264 | -1.13 | -2.43 | -5.49 | -5.35 | 1.21
13 | CNC(=O)c1cc(Oc2ccc(NC(=O)Nc3ccc(Cl)c(C(F)(F)F)c3)c(F)c2)ccn1 | 4.67 | 2.29 | 3.66 | 2.56 | 5.15 | 5.99 | 39.1 | 1.19 | 4.32 | 59.3
14 | CCN(Cc1ccncc1)C(=O)C(CO)c1ccccc1 (stereo not given) | -2.54 | -1.96 | -1.34 | -0.78 | -1.19 | 0.149 | -4.87 | -1.01 | -0.507 | -1.24
15 | NC[C@@H]1O[C@H](O[C@H]2[C@@H](O)[C@H](O[C@@H]3[C@@H](O)[C@H](N)C[C@H](N)[C@H]3O[C@H]3O[C@H](CN)[C@@H](O)[C@H](O)[C@H]3N)O[C@@H]2CO)[C@H](N)[C@@H](O)[C@@H]1O | 0.966 | 0.68 | 1.55 | 0.402 | 2.24 | -1.34 | 20.2 | 2.53 | -6.55 | -0.235
16 | NCC1OC(OC2C(N)CC(N)C(OC3OC(CO)C(O)C(N)C3O)C2O)C(N)C(O)C1O (stereo not given) | -1.38 | 0.63 | 0.452 | -1.1 | 1.6 | -1.9 | 30.8 | -0.143 | -4.48 | -1.57
17 | CN1CCCC(n2nc(Cc3ccc(Cl)cc3)c3ccccc3c2=O)CC1 (stereo not given) | 3.68 | 2.48 | 4.68 | 2.54 | 7.54 | 3.65 | 0.14 | 1.76 | 0.965 | 2.09
18 | CN(CCOc1ccc(NS(C)(=O)=O)cc1)CCc1ccc(NS(C)(=O)=O)cc1 | -2.77 | -1.46 | 0.833 | -2.46 | -2.37 | -1.41 | -6.33 | -2.75 | -13.8 | 0.844
19 | COc1cc(C)c(/C=C/C(C)=C/C=C/C(C)=C/C(=O)O)c(C)c1C | 5.2 | -2.81 | 6.14 | 8.33 | 7.33 | 6.28 | 7.89 | 6.68 | 4.93 | 1.6
20 | CCCCCCCCCCCCCCCC[N+](C)(C)CCN(Cc1ccc(OC)cc1)c1ncccn1 | 59.2 | 55.6 | 57.6 | 55.3 | 59.2 | 62 | 57.8 | 57.6 | 56.7 | 42.9
21 | CC(C)(C)NCC(O)c1ccc(O)c(CO)c1 (stereo not given) | -2.88 | -1.32 | -0.0436 | -1.85 | -1.15 | 1.2 | -1.34 | 1.26 | -4.26 | 1.25

Reference: the supplement of paper PMC8253809
